Test [1] has as its system TRPC4 beta (transient receptor potential cation channel C4), mouse. The test is described as follows: TRPC4 cation channel opening, retest – cell-based, Fluo4 calcium, HEK293 TRPC4beta/mu-opioid, duplicates, 10 µM, confirmation (AID 2426;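 active means fluorescence ratio normalized to control raised more than 50% in primary screen plus both repeat runs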). The following applies: Fluo4 calcium fluorescence, at 10 µM; active compounds read high.
In test [2] the test system is transient receptor potential cation channel C4 beta (TRPC4), mouse. The test is described as follows: TRPC4 cation channel opening, second retest – cell-based, second round, Fluo4, HEK293 TRPC4beta/mu-opioid, 1 µM, confirmation (AID 2461;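 active means primary screen active and over 50% activation in each of two duplicate runs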). The conditions noted are these: Fluo4 calcium fluorescence, at 1 µM; active compounds read high.
The subject of test [3] is TRPC4 (transient receptor potential cation channel C4 beta), mouse. The test is described as follows: potentiation of DAMGO EC20 TRPC4 response – cell-based, second round, Fluo-4, HEK293 TRPC4beta/mu-opioid, 1 µM, confirmation (AID 2554;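 active means primary screen hit whose fluorescence ratio, in both repeats, exceeds the weak agonist control mean by 3 SD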). The following applies: DAMGO EC20, Fluo-4 calcium flux, at 1 µM; active compounds read high. A general note: Calcium assays in cells follow changes in intracellular calcium, usually with a dye or a luminescent sensor.

The subject of test [4] is TRPC4 beta (transient receptor potential cation channel C4), mouse. The test is described as follows: potentiation of DAMGO EC20 TRPC4 response – cell-based, Fluo-4, HEK293 TRPC4beta/mu-opioid, confirmation (AID 2555;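 active means primary screen hit whose calcium fluorescence ratio, in both repeats, exceeds the weak agonist control mean by 3 SD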). The conditions noted are these: DAMGO EC20, Fluo-4 calcium flux, at 10 µM; active compounds read high.
Test [5] deals with Short transient receptor potential channel 4 (Mus musculus) (UniProt Q9QUQ5). The test is described as follows: blockers of DAMGO-evoked TRPC4 calcium flux – cell-based, Fluo4, HEK293 TRPC4beta/mu-opioid, confirmation (AID 2636;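 active means calcium signal cut by more than 3 SD below the full-agonist control yet still positive, in both repeats and the earlier primary screen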). The following applies: at 10 µM; active compounds read high.
Chain of Short transient receptor potential channel 4 (Mus musculus) (Q9QUQ5 whole entry, looked up): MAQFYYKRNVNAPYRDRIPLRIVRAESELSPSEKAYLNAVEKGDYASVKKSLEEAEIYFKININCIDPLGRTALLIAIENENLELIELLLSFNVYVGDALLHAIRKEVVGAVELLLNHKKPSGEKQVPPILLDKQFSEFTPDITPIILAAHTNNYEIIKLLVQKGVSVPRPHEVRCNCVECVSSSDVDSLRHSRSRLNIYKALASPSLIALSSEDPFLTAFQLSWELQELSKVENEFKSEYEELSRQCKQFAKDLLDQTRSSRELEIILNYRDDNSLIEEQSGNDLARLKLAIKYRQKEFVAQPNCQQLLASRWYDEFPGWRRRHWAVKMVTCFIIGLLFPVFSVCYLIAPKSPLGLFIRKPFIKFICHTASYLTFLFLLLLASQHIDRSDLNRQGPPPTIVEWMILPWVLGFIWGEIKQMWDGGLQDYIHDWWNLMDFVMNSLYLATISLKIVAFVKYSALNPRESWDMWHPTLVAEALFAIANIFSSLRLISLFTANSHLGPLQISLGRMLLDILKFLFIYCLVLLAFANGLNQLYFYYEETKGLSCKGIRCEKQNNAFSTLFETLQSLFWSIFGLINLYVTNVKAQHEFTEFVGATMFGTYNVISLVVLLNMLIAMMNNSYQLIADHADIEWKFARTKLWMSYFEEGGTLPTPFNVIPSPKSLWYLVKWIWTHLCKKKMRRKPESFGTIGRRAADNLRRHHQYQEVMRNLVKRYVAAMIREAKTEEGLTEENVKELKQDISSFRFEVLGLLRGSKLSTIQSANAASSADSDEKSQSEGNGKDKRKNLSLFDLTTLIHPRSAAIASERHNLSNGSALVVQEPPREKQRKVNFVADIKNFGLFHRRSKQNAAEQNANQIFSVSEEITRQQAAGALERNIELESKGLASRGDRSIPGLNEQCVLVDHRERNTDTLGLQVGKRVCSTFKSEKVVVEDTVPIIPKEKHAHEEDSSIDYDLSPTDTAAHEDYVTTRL
For test [6] the target is unchanged. The test is described as follows: blockers of DAMGO-evoked TRPC4 calcium flux – cell-based, second round, Fluo4, HEK293 TRPC4beta/mu-opioid, 1 µM, confirmation (AID 2637;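 active means calcium signal ratio cut to more than 3 SD under the fully stimulated control mean yet still positive, in both repeats and the primary screen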). The following applies: at 1 µM; active compounds read high.
Test [7] shares this target. The test is described as follows: calcium entry via TRPC4 opening agents – cell-based, HEK293 TRPC4/mu-opioid, Fluo-4 calcium, dose response (AID 434937;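 active means primary screen activator hit with a dose response curve and TRPC4 channel activation at any tested dose; inactive means no activation, no dose response, or not a primary hit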).
Test [8] has the same target. The test is described as follows: potentiation of DAMGO-evoked TRPC4 calcium signal – cell-based, HEK293 TRPC4/mu-opioid, Fluo-4 calcium, EC20 DAMGO, dose response (AID 434941;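 active means earlier screen potentiator hit that boosts the TRPC4 ion channel at some dose, with a dose response; inactive means no potentiation, no dose response, or not a prior hit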;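 further: calcium entry triggered by an EC20 dose of DAMGO at the co-expressed mu-opioid receptor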).
Test [9] has the same target. The test is described as follows: block of DAMGO-driven TRPC4 calcium entry – cell-based, HEK293 TRPC4/mu-opioid, Fluo-4 calcium, dose response (AID 434942).
Test [10] has as its target Short transient receptor potential channel 6 (Mus musculus) (UniProt Q61143). The test is described as follows: TRPC6 blockade by TRPC4 inhibitor hits – cell-based, HEK293, membrane potential dye, duplicate, selectivity assay for TRPC4 inhibitor project, confirmation (AID 434948;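 active means active in primary screen and both duplicates, each dropping signal beyond three positive-control SD with fluorescence still positive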). The following applies: HEK293 TRPC6, membrane potential dye fluorescence, at 10 µM, stimulated with maximal-effect acetylcholine; active compounds read high.

For test [11] the target is unchanged. The test is described as follows: TRPC6 opening by TRPC4 activator hits – cell-based, HEK293, membrane potential dye, duplicate, selectivity assay for TRPC4 activator project, confirmation (AID 434950;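 active means membrane potential signal rise above negative control mean plus 3 SD in both duplicates, also active in the earlier TRPC4 screen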;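 on activation: 0% = buffer only wells and 100% = acetylcholine maximal-effect wells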). The conditions noted are these: HEK293 TRPC6, membrane potential fluorescence, at 10 µM; activation: active compounds read high; outcome: activation.
Test [12] has the same target. The test is described as follows: positive modulators of mouse TRPC6 channel – HEK293 cells, membrane potential dye, duplicate, selectivity assay for TRPC4 potentiator project, confirmation (AID 434952;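 active means compound raising the membrane signal above positive-control mean plus 3 SD in both repeats, and a primary screen hit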). The conditions noted are these: HEK293 TRPC6, membrane potential dye fluorescence, at 10 µM, maximal acetylcholine added after compound; active compounds read high.
Test [13] addresses Short transient receptor potential channel 4 (Mus musculus) (UniProt Q9QUQ5). The test is described as follows: calcium flux activators in TRPC4/5HT1a cells, counter-screen for TRPC4 activator project, cell-based, second counter screen, HEK293 TRPC4/5HT1a, Fluo-4 (AID 434977;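 active means calcium signal rise above buffer-control mean plus 5 SD in both duplicates, and also a hit in the primary screen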). The conditions noted are these: Fluo-4 calcium flux, at 10 µM; active compounds read high.
The nature of test [14]: serotonin-gated TRPC4 signal block – cell-based, second counter screen, HEK293 TRPC4/5HT1a, Fluo-4, counter-screen for TRPC4 inhibitor project, confirmation (AID 434978;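 active means primary screen active whose calcium signal fell more than 3 SD beyond the full-serotonin control mean in both duplicate plates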;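 on outcome: serotonin given first at submaximal then at maximal dose after compound preincubation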). The following applies: Fluo-4 calcium flux, at 10 µM, serotonin added to trigger calcium flux; active compounds read high. A general note: Counterscreens check selectivity or assay interference.
The subject of test [15] is TRPC4 (mouse), co-expressed with 5HT1a in HEK293. The test is described as follows: enhancement of serotonin-evoked TRPC4 response – cell-based, second counter screen, HEK293 TRPC4/5HT1a, Fluo-4, counter-screen for TRPC4 potentiator project, confirmation (AID 434979;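 active means signal rise over 3 SD above mean of control wells given weak agonist, in both repeats and first screen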). The following applies: Fluo-4 calcium flux, at 10 µM, serotonin added at its EC20 dose; active compounds read high.

Test [16] is described as follows: nonspecific calcium rise without TRPC4 – cell-based, HEK293 mu-opioid receptor line, counter-screen for TRPC4 activator project, confirmation (AID 449723;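 active means hit in primary screen, with calcium signal over 5 SD above buffer well mean in both duplicates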;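 further: counter screen cells carry the mu-opioid receptor alone and lack TRPC4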). The following applies: HEK293 mu-opioid cells, Fluo-4 calcium fluorescence, at 10 µM; active compounds read high.
Test [17] is described as follows: nonspecific potentiation of DAMGO calcium response – cell-based, HEK293 mu-opioid receptor line, counter-screen for TRPC4 allosteric potentiator project, confirmation (AID 449724;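 active means calcium signal rise more than 3 SD above the low-dose agonist control mean, in both duplicate plates and the primary screen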;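 further: HEK293 cells carrying mu-opioid receptor only with no TRPC4 channel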). The following applies: HEK293 mu-opioid receptor cells, Fluo-4 calcium flux, at 10 µM, compound added before EC20 DAMGO stimulus; active compounds read high.

The values below come from PubChem BioAssay.

For part of these data: Entries with a potency or affinity are not part of this list. The source made the active and inactive calls.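 How the source made its calls, unless noted: active means primary screen inhibitor hit that blocks the TRPC4 channel at some tested dose, yielding a dose curve; inactive means the rest.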

Chain of Short transient receptor potential channel 6 (Mus musculus) (Q61143 whole entry, looked up): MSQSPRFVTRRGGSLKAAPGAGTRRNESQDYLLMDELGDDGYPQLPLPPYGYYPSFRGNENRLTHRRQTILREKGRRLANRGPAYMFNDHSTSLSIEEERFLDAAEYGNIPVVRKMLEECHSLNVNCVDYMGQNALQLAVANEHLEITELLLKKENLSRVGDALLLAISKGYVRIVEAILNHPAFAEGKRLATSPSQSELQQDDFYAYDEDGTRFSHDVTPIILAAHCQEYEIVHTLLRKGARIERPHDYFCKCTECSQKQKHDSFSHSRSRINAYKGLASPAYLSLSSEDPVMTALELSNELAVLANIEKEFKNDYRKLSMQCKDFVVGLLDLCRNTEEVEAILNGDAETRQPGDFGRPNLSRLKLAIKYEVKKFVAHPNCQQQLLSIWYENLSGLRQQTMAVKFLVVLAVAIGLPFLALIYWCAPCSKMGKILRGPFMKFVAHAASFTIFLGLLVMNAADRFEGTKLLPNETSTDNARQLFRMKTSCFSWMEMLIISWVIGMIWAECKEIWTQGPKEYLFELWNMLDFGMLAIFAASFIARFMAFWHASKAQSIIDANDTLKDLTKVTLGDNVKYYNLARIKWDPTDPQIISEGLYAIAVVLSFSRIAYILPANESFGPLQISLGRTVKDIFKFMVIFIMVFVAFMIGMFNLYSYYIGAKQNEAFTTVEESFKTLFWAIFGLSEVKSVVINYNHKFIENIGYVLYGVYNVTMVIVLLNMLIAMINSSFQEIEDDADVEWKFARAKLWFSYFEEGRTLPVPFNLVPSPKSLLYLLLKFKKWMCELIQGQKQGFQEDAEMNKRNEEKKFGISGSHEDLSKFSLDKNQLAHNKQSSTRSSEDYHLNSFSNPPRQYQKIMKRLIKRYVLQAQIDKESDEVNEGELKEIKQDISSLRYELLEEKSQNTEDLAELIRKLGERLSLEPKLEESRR

Consider `CC(C)Oc1ccc(CCC(=O)NNC(=S)NCc2ccccc2)cc1`, for which the result in [1], in test [2], in test [3], in test [4], in [5] and in [6] was inactive. Moreover, the outcome in [7], in [8], in [9], in [10], in test [12] and in [13] was inactive. Also, the outcome in test [14], in test [15], in test [16] and in test [17] was inactive. In [11], the activation was 37.5% (active).
Take `Cc1ccc(CSc2nnc(-c3cccc(S(=O)(=O)N4CCOCC4)c3)n2C2CCCC2)cc1`: the outcome in test [1], in test [2], in [3], in [4], in test [5] and in test [6] was inactive. The outcome in test [7], in test [8], in test [9], in [10], in test [11] and in [12] was inactive. Moreover, the result in test [13], in [14], in test [15], in test [16] and in test [17] was inactive.
Regarding `CN1CCN(c2ccc(S(=O)(=O)N3CCCCC3)cc2NC(=O)c2ccc(F)cc2F)CC1`, the outcome in test [1], in test [2], in test [3], in test [4], in test [5] and in [6] was inactive. The outcome in test [7], in [8], in [9], in test [10], in test [11] and in test [12] was inactive. The outcome in test [13], in [14], in test [16] and in test [17] was inactive. In addition, the potentiation in test [15] was 14.3% (active).
For `CCN(CC)CCn1c(=N)n(CC(O)COc2cccc(C)c2)c2ccccc21` (stereo not given), the outcome in test [1], in test [2], in test [3], in test [4], in [6] and in test [7] was inactive. The result in test [8], in test [9], in test [10], in test [11], in test [12] and in [13] was inactive. Moreover, the outcome in [15], in [16] and in test [17] was inactive. For the same compound, the results for the inhibition in test [5] and in test [14] were 88% (active) and 6.72% (active), respectively.
As for `O=C(c1cc2cc(Br)cc(Br)c2oc1=O)N1CCCC1`, the outcome in test [1], in test [2], in test [3], in [4], in [5] and in test [6] was inactive. The outcome in test [7], in [8], in [9], in test [10], in test [11] and in test [12] was inactive. In addition, the outcome in test [13], in test [14], in [16] and in test [17] was inactive. In addition, in test [15], the potentiation was 15.8% (active).
Regarding `Cc1ccc(Cl)cc1N1CCN(Cc2nc3c(c(=O)[nH]c(=O)n3C)n2Cc2ccccc2F)CC1`, the outcome in test [1], in test [2], in test [3], in test [4], in test [5] and in [6] was inactive. Also, the outcome in test [7], in test [8], in [9], in test [10], in test [11] and in [12] was inactive. The result in test [13], in [14], in [16] and in [17] was inactive. In addition, the potentiation in [15] is 25.8% (active).
In the case of `CC(=O)Nc1cccc(C(=O)OC(C(=O)c2ccc(C)cc2)c2ccccc2)c1` (stereo not given), the result in test [1], in test [2], in test [3], in test [4], in test [5] and in [6] was inactive. The outcome in test [7], in test [8], in test [9], in [10], in test [11] and in [12] was inactive. In addition, the outcome in [13], in test [14], in test [16] and in test [17] was inactive. For the same compound, the potentiation in [15] is 22.7% (active).
As to `CC(C)n1c(SCC(=O)N2c3ccccc3Sc3ccccc32)nc2c1c(=O)n(C)c(=O)n2C`, the result in test [1], in test [2], in test [3], in [4], in test [5] and in test [6] was inactive. The outcome in [7], in test [8], in test [9], in test [10], in [11] and in test [12] was inactive. Besides, the result in [13], in test [14], in test [16] and in [17] was inactive. Moreover, the potentiation in [15] was 50.7% (active).
Regarding `COc1ccc(OC)c(NC(=O)COC(=O)Cc2ccc(-c3ccccc3)cc2)c1`, the result in test [1], in test [2], in [3], in test [4], in [5] and in test [6] was inactive. The outcome in test [7], in test [8], in test [9], in [10], in test [11] and in [12] was inactive. Also, the outcome in test [13], in test [14], in [16] and in test [17] was inactive. Moreover, in test [15], the potentiation is 31.8% (active).
In the case of `O=S(=O)(NCCSc1nnc(-c2ccco2)n1-c1ccccc1)c1ccccc1`, the result in test [1], in test [2], in test [3], in [4], in test [5] and in test [6] was inactive. In addition, the outcome in [7], in test [8], in [9], in test [10], in [11] and in [12] was inactive. Further, the result in test [13], in test [14], in test [15], in test [16] and in [17] was inactive.
As for `O=C(NCc1cccs1)C12CC3CC(CC(C3)C1)C2`, the result in test [1], in [2], in test [3], in test [4], in test [5] and in test [6] was inactive. Also, the result in [7], in test [8], in [9], in test [10], in [11] and in [12] was inactive. Moreover, the result in [13], in test [14], in [15], in test [16] and in [17] was inactive.
Take `COc1ccc(S(=O)(=O)n2nc(OC(=O)c3ccccc3Br)cc2N)cc1`: the result in test [1], in test [2], in test [3], in test [4], in [5] and in test [6] was inactive. The result in test [7], in test [8], in [9], in test [10], in test [11] and in test [12] was inactive. The outcome in test [13], in test [14], in test [15], in test [16] and in test [17] was inactive.
Take `COc1ccccc1CCc1nnc(CCC(=O)NCCCOc2cccnc2)o1`: the outcome in test [1], in [2], in [3], in [4], in [6] and in test [7] was inactive. For the same compound, the result in test [8], in [9], in test [10], in test [11], in test [12] and in test [13] was inactive. Moreover, the result in test [14], in test [15], in [16] and in test [17] was inactive. In addition, the inhibition (usually the share of the control response that was lost under treatment) in test [5] is 48% (active).
For `c1ccc(C(c2nnnn2C2CCCC2)N2CCN(c3ccccc3)CC2)cc1` (stereo not given), the outcome in test [1], in [2], in [3], in [4], in test [5] and in test [6] was inactive. Further, the result in test [7], in test [8], in test [9], in [10], in test [11] and in [12] was inactive. Besides, the result in [13], in test [14], in test [15], in test [16] and in test [17] was inactive.
For `COc1ccc(N2CCN(C3CCCCC3NS(=O)(=O)c3ccc(Cl)cc3)CC2)cc1` (stereo not given), the outcome in test [1], in test [2], in test [3], in test [4], in [5] and in test [6] was inactive. In addition, the outcome in test [7], in test [8], in [9], in test [10], in test [11] and in test [12] was inactive. Also, the result in test [13], in test [14], in [16] and in [17] was inactive. The potentiation in test [15] was 10.1% (active).
